Rows were chosen to be rich in hits. Some 2.9% of all compounds tested hit in one or more screens of this group.
Smad3 inh = blocks human Smad3 binding to FoxH1 peptide; actives 0.29% (n = 88,000); P84022; inhibition, % at 25 µM; TR-FRET Smad3/Dy647-FoxH1 peptide binding, europium anti-His; AID 630;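 active = compounds that reduce the energy-transfer binding signal between the protein and its labelled peptide by more than half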
MRP1 act = MRP-1 activation. AID 799. actives 0.61% (n = 140,000). H69AR cells + doxorubicin, viability rescue, CellTiter-Glo. viability increase, % at 10 µM;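 active = viability gain under doxorubicin at or above a set limit, the compound median plus 3 SD, cut at about 4.7% in these data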;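 note: MRP-1 overexpressing cells given doxorubicin 25 µM after compound pretreatment; 18-22 h compound pretreatment then 72 h with doxorubicin before readout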
ERa SRC1 inh = ER-alpha (human) coactivator binding inhibition. P03372. TR-FRET ER-alpha LBD / SRC-1 peptide, estradiol-bound. inhibition, % at 25.6 µM. actives 1.7% (n = 86,000). AID 629; in the data active = inhibition above about 50%
Target sequence (P03372 whole entry, looked up, the tested form may be a part): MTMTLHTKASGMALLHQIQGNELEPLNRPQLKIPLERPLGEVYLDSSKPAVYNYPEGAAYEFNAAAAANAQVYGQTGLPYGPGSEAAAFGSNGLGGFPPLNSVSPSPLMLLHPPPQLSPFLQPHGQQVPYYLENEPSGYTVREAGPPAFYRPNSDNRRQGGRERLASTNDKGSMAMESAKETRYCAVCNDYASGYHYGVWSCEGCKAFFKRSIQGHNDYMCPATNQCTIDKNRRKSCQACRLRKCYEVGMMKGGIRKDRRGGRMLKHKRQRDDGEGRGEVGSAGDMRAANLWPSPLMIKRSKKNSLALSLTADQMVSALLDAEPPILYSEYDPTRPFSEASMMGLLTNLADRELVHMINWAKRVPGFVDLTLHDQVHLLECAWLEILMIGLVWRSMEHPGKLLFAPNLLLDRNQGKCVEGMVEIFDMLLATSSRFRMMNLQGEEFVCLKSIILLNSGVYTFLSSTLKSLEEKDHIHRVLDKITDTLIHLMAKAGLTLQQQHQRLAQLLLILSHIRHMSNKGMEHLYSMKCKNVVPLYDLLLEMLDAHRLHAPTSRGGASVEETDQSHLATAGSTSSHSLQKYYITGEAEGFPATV
ERb SRC1 inh = ER-beta (human) coactivator binding inhibition; inhibition, % at 25.6 µM; AID 633; TR-FRET ER-beta LBD / SRC1-Cy5 peptide binding; receptor agonist-loaded with 1 µM estradiol; actives 1.3% (n = 86,000);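 active = compounds whose percent inhibition of the receptor-coactivator binding signal exceeds about 50% in the single-dose screen, limit read from the data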
MRP resist rev = reverses drug resistance mediated by MRP. H69AR cells + 2 uM doxorubicin, CellTiter-Glo, 72 h. differential viability (reversal), % at 10 µM. actives 0.04% (n = 85,000);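 active = viability drop by adding the cancer drug above about 55%, with treated viability meeting a 40% cutoff, limit read from the data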;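 note: larger differential means the compound sensitizes cells more to doxorubicin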
ERa SRC1 pot = enhances coactivator binding to human estrogen receptor alpha. TR-FRET ERalpha-LBD/SRC-Cy5 coactivator binding, 2 h; 100 = basal binding, no effect. AID 639. actives 1.3% (n = 86,000). coactivator binding (% of control), % at 25.6 µM; in the data active = activity above about 200%;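 note: binding measured in presence of low estradiol as agonist stimulus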
Numbers stand for hits; . = inactive; / = no result given; [ ] = remark or other dose.

SMILES | Smad3 inh | MRP1 act | ERa SRC1 inh | ERb SRC1 inh | MRP resist rev | ERa SRC1 pot
CC1(C)O[C@@H]2O[C@H]([C@@H]3COC(C)(C)O3)[C@H](N)[C@@H]2O1 | . | / | / | / | / | /
CCCOc1ccc(-c2nc(C#N)c(N3CCC(C(N)=O)CC3)o2)cc1 | . | . | . | . | . | .
COC(=O)c1ccccc1NC(=O)c1noc2c1CCC2 | . | . | 89[fluorescence artefact?] | 87 | . | .
O=c1c2cc(N3CCOCC3)ccc2[nH]c(=S)n1Cc1cccc(Cl)c1 | . | . | . | . | . | .
Cc1cc(C)n(CC(O)COCc2ccco2)n1 (centres undefined) | . | . | . | . | . | .
COc1ccc(N(C(=O)Nc2ccc(Cl)cc2)C2=NCCC2)cc1 | . | . | . | . | . | .
CCSc1nc(O)c(C2OC(=O)c3c2ccc(OC)c3OC)c(=O)n1CC (centres undefined) | 84 | . | . | . | . | .
CC(C)=CCNc1ncnc2c1c(C#N)cn2[C@H]1O[C@H](CO)[C@@H](O)[C@@H]1O | . | / | / | / | / | /
CCn1c(C)cc(/C=C2\NC(=O)N(Cc3ccc(Cl)cc3)C2=O)c1C | / | 9.5 | / | / | / | /
O=C(O)c1ccc(C(=O)O)c(C(=O)O)c1.[NH-][C@@H]1CCCC[C@H]1[NH-].[Pt] | . | / | / | / | / | /
Cc1cc(C)n(-c2ccc(C(=O)Nc3nc4ccccc4s3)cc2)n1 | . | . | . | . | . | 208[fluorescence artefact?]
CCc1ccc(/C(C)=N/Nc2cc(Cl)nc(C)n2)cc1 | / | 7.9 | / | / | / | /
OC(c1ccccc1)c1cccnc1 (centres undefined) | / | . | / | / | / | /
Brc1cc(Br)c2nc(-c3cccs3)ccc2c1 | . | . | . | . | . | 241[fluorescence artefact?]
Cc1cc(C)c(C(=O)COc2cccnc2[N+](=O)[O-])cc1C | . | . | 55[fluorescence artefact?] | 89 | . | .
Cc1cc(C)n2nc(C(=O)OCCOc3ccc(F)cc3)nc2n1 | . | . | . | . | . | .
CCCCSc1nc(O)c(C2OC(=O)c3c2ccc(OC)c3OC)c(=O)n1C (centres undefined) | . | . | . | . | . | .
CCc1nnc(NC(=O)C2CC(=O)N(c3ccc(C)cc3)C2)s1 (centres undefined) | . | . | . | . | . | .
O=C(COc1cccnc1[N+](=O)[O-])Nc1ccccc1Sc1ccccc1 | / | . | / | / | / | /
FC(F)(F)c1cc(NC(=S)N2c3ccccc3-n3cccc3[C@H]2c2cccnc2)cc(C(F)(F)F)c1 | . | / | / | / | / | /
CCOC(=O)Cn1cnc2sc3c(c2c1=O)CCC3 | . | . | 64[fluorescence artefact?] | 70 | . | .
Cc1cccc2c1Oc1ccccc1[C@H]2NC(=O)c1ccc([N+](=O)[O-])cc1 | . | / | / | / | / | /
CCCSc1nc2c(c(=O)[nH]c(=O)n2C)n1Cc1ccc(C)cc1 | . | . | 67[fluorescence artefact?] | . | . | .
CCN1C(=S)SC(=O)C1=C1C=C(C)N(CCO)C(C)=C1 | . | . | . | . | . | 244[fluorescence artefact?]
CC(C)(C)C(=O)CNS(=O)(=O)c1ccc(S(=O)(=O)NC2CCCC2)cc1 | . | . | . | . | . | 284[fluorescence artefact?]
SMILES | Smad3 inh | MRP1 act | ERa SRC1 inh | ERb SRC1 inh | MRP resist rev | ERa SRC1 pot
Cc1nc2ccccc2n1CCc1nc2c3ccccc3nc(SCC(=O)NCc3ccco3)n2n1 | . | . | . | . | . | .
CCn1c(NC(=O)Nc2ccccc2OC)nc2ccccc21 | . | . | . | . | . | .
O=C(Cc1ccccc1)Nc1ccc2oc(-c3cccnc3)nc2c1 | . | . | . | . | . | 790
O=C(CCn1nnc2ccccc21)Nc1nnc(-c2ccccc2F)s1 | . | . | . | . | . | 248
C/C(=N\Nc1cc(Cl)nc(C)n1)c1ccccc1 | / | . | / | / | / | /
O=c1c2cc(N3CCOCC3)ccc2[nH]c(=S)n1Cc1ccco1 | . | . | . | 51 | . | .
COc1ccccc1N1CCN(Cc2cc(Br)c(O)c3ncccc23)CC1 | . | . | 50[fluorescence artefact?] | . | . | .
COc1ccccc1NC(=O)NC(N)=O | . | . | . | 74 | . | .
CCn1cc(C(=O)Nc2cccc(C(=O)OC)c2)c(=O)c2ccc(C)nc21 | . | / | . | . | . | .
Cc1cc(C(F)(F)F)nn1CC(=O)N(C)C1CCCCC1 | . | / | . | . | . | .
N#CC1=C2C=Cc3ccccc3N2CCCC1=O | . | 7.3 | . | . | . | .
O=C(Nc1nc(=O)c2ccccc2s1)c1ccc(F)cc1 | . | . | . | 52[fluorescence artefact?] | . | .
CCc1cc2ccc(OC)cc2nc1SCC(=O)Nc1cc(C)on1 | . | . | . | . | . | 205
Cc1ccc(Cn2ccc(NC(=O)c3noc4c3CCCCC4)n2)cc1 | . | 4.7 | . | . | . | .
Cc1c([C@H]2[C@@H](CC#N)C2(C)C)c2ccccc2n1C | . | . | 63[fluorescence artefact?] | 69 | . | .
CCn1cc(C(=O)NC2CCc3ccccc32)c(=O)c2ccc(C)nc21 (centres undefined) | . | . | . | . | . | 425[fluorescence artefact?]
Cc1cc(NC(=O)CSc2nc3c(sc4ccccc43)c(=O)n2CCc2ccccc2)n[nH]1 | . | . | 50[fluorescence artefact?] | . | . | .
O=C(c1ccc(-c2cccc(Cl)c2)o1)N1CCN(c2ccc([N+](=O)[O-])cc2)CC1 | / | 4.7 | / | / | / | /
Cc1cc(NC(=O)CSc2nc3c(sc4ccccc43)c(=O)n2CCCN2CCOCC2)n[nH]1 | . | . | . | . | . | .
CC(C)[C@@H]1OC(=O)C=CC=CC=CC=CC=CC[C@@H](O)[C@H](C)[C@@H](O)C[C@H](O)C[C@H](O)C[C@H](O)C[C@H](O)C[C@H](O)C[C@H](O)C=C[C@@H]1C | . | / | / | / | / | /
N#Cc1nc(-c2ccc(Cl)cc2)oc1N1CCCCC1 | . | . | . | . | . | .
CCc1nc(NCCCCCO)c2nnn(Cc3ccccc3F)c2n1 | . | . | . | . | . | .
COc1ccccc1NC(=O)CSC(N)=O | . | 5.6 | . | . | . | .
NC(=O)/C(=N\OC(=O)c1ccco1)c1nc(-c2ccc(Br)cc2)cs1 | . | . | 66[fluorescence artefact?] | . | . | .
O=C(O)CN1C(=O)O[C@@H](c2ccccc2)C1=O | . | / | / | / | / | /
SMILES | Smad3 inh | MRP1 act | ERa SRC1 inh | ERb SRC1 inh | MRP resist rev | ERa SRC1 pot
Cc1cc(OCC(=O)Nc2ccc3oc(-c4ccncc4)nc3c2)ccc1Cl | . | . | . | . | . | 204[fluorescence artefact?]
C[C@H](Br)C(=O)c1ccc2cc(Br)c3ccccc3c2c1 | . | / | / | / | / | /
O=C(Cc1ccc(Cl)cc1)Nc1ccc2oc(-c3ccncc3)nc2c1 | . | . | . | . | . | 456
CC(C)c1ccc(CNc2cc(N3CCCC3)ccc2[N+](=O)[O-])cc1 | / | 5.4 | / | / | / | /
O=C(Nc1nc(=O)c2ccccc2s1)c1ccc(Cl)cc1 | / | . | / | / | / | /
O=C(Nc1nc(-c2cc3ccccc3oc2=O)cs1)c1ccc(Br)o1 | . | . | . | . | . | 224[fluorescence artefact?]
O=C(Nc1ccc2oc(-c3ccccc3F)nc2c1)c1cncc(Br)c1 | . | . | 54 | . | . | .
COc1ccc(N(CC(=O)Nc2ccccc2C(=O)NCCc2ccccc2)S(C)(=O)=O)cc1OC | . | . | . | . | . | .
Cc1cc(Cl)cc(C)c1OCCCCN1CCOCC1 | . | . | 67 | . | . | .
O=C(OC(C(=O)O)C(OC(=O)c1ccccc1)C(=O)NCc1ccccc1)c1ccccc1 (centres undefined) | / | . | / | / | / | /
Cc1[nH]nc(SCC(=O)NCc2ccc(F)cc2)c1[N+](=O)[O-] | / | . | / | / | / | /

Compound activity (PubChem BioAssay)
